# HCV inhibitor – qHTS Assay for Inhibitors of Hepatitis C Virus (HCV); Potency, µM (doses to about 41.8 µM), for inactives: top-dose activity change, negative = inhibition, usual class: inhibitors; hit rate 3.4% among 340,000; Huh7.5.1 HCVcc-Cre infection, luciferase reporter, 44 h; AID 651820, 2012; active means well fitted inhibition curve with a large enough effect; inconclusive means small, poorly fitted or top-dose-only effect, or another doubt; inactive means no such curve, though single readings can be large or run the other way; further: potency means the concentration at half of the fitted maximal effect; on the % scale 0 is the no-effect control and ±100 the full control effect
#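 HCVcc-Cre virus at an moi near 0.5 was added right after compound to cells cultured 4 h from seeding (1,000 cells/well). Luciferase activity was determined 44 h later, 15 min after substrate addition at RT.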
# Shiga toxin inh – A qHTS for Small Molecule Inhibitors of Shiga Toxin | Vero cells, Shiga toxin protein synthesis inhibition reporter | inhibition, % at 38.7 µM | hit rate 9.2% among 290,000; in the data active means inhibition mostly above about 28%, no sharp cut-off; inactive means mostly below about 43%; further: 0% is about no effect
# Cycloheximide cs – Cycloheximide Counterscreen for Small Molecule Inhibitors of Shiga Toxin | cell reporter, cycloheximide protein synthesis inhibition counterscreen | max response, % | hit rate 12% among 300,000 | AID 2314, 2010; in the data active means max response mostly above about 13%, no sharp cut-off; inactive means mostly below about 14%; further: read at 38.3 µM for the half of the compounds with a filed dose; 0% is about no effect
# Lassa entry inh – qHTS for Inhibitors of binding or entry into cells for Lassa Virus; hit rate 1.2% among 300,000; AID 540256, 2011; Potency, µM (doses to about 37.9 µM), without a hit: at the top dose activity change, negative = inhibition, usual class: inhibitors; Lassa virus pseudotype entry inhibition, cell reporter; calls by dose curve; tested in HEK293 cells; further: potency means the concentration at half of the fitted maximal effect; on the % scale 0 is the no-effect control and ±100 the full control effect; nearly all actives have a fitted effect of over 50% in size
# Marburg entry inh – qHTS for inhibitors of binding or entry into cells for Marburg Virus; Marburg virus pseudotyped entry inhibition, cell reporter; Potency, µM (top dose mostly 37.8 µM), inactives show top-dose activity change, negative = inhibition, most hits filed as inhibitors; AID 540276, 2011; hit rate 1.8% among 300,000; calls by dose curve; tested in HEK293 cells; further: potency means the concentration at half of the fitted maximal effect; on the % scale 0 is the no-effect control and ±100 the full control effect
# FMDV inh – High Throughput Screening for Foot and Mouth Disease Virus Antivirals. Potency, µM (doses to about 57.9 µM), for the others: top-dose activity change, negative = inhibition, actives largely listed as inhibitors. FMDV antiviral cell-based qHTS. hit rate 1.2% among 410,000. AID 1159524, 2015; calls by dose curve; tested in HEK293T cells; further: read-out not given here; potency means the concentration at half of the fitted maximal effect; on the % scale 0 is the no-effect control and ±100 the full control effect; nearly all actives have a fitted effect of over 45% in size
# An asterisk follows results filed as active; ? = inconclusive; . = no result shown; + = active, no number; [ ] = dose if it differs, or a comment. The list is not random: actives were taken first. Their share in the collection is about 13%.
SMILES,HCV inhibitor,Shiga toxin inh,Cycloheximide cs,Lassa entry inh,Marburg entry inh,FMDV inh
CC(=O)c1cccc(NC(=O)CC2CCCC2)c1,-6%,47,1,-7%[46.1 µM],-2%[46.1 µM],56%
COc1ccc(N2CC(NC(=O)COc3ccccc3F)CC2=O)cc1OC (stereo not given),.,.,.,15%[46.1 µM],.,-1%
Cc1cc(C)cc(OCC(=O)Nc2cccc(-c3nnc(-c4ccco4)o3)c2)c1,-3%,8,7,50%[14.3 µM],-13%,20µM*
CC(Cc1cccs1)NC(=O)Nc1ccc([N+](=O)[O-])cc1 (stereo not given),4%,73*,30*,.,.,2%
Cn1c(C(=O)N[C@@H](Cc2ccccc2)C(=O)NCCC(=O)O)cc2cc(Cl)ccc21,19%,-17,-3,-7%,0%[46.1 µM],-7%
CN(C)S(=O)(=O)c1cccc(N=C2SCCN2Cc2ccccc2)c1,10µM*,13,10,?,?,?
COCCNC(=S)N1CCN(c2cccc(C)c2C)CC1,-19%,-8,19,22%,?,-8%
Cc1cc(/C(N)=N/OC(=O)Nc2cccc(C(F)(F)F)c2)no1,1%,1,6,-5%,6%[46.1 µM],27%
CCOC(=O)c1c(-n2c(C)cc(C=C3C(=O)NC(=S)NC3=O)c2C)sc2c1CCCC2,?,-1,7,.,5%,10µM*
COCC1CCCC1OS(N)(=O)=O (stereo not given),14%,-5,-2,.,.,-7%
CNc1nc(Nc2ccc(Br)cc2)nc(N)c1[N+](=O)[O-],-6%,51*,24*,16%,?,22%
C=CCn1c(SCc2ccc(OC)cc2)nnc1-c1cccnc1,17%,-15,-7,28%,3%,12%
O=c1c2ccccc2nc(-c2ccccc2Cl)n1-c1cccc(O)c1,4%,18,-5,.,.,-5%
CCN(CC)c1ccc2cc(-c3nnc(-c4ccncc4)o3)c(=O)oc2c1,-9%,+,28,5%,3%,13%
COCCOC(=O)c1[nH]c2c(c1C)C(=O)CC(c1ccc(N(C)C)cc1)C2 (stereo not given),13µM*,14,14*,?,-18%[46.1 µM],-21%
O=C(Nc1cccc(-c2ccc(N3CCOCC3)nn2)c1)c1ccccc1,?,.,.,?,-3%[46.1 µM],11%
CCCCNC(=O)c1nc(-c2ccncc2)oc1-c1ccc(OC(F)(F)F)cc1,.,.,.,.,.,-16%
COc1ccc(CCn2c(C)cc(C(=O)CN3C(=O)C(=O)N(C4CCCC4)C3=O)c2C)cc1OC,10µM*,.,.,-16%,?,-8%
Cc1nn(-c2ccc(N3CCCCC3)nn2)c(C)c1CCC(=O)Nc1ccccc1F,-17%,63*,22*,.,.,-14%
COc1cc(SC)ccc1C(=O)NCC1CCCCC1,-1%,75*,28*,-19%,1%[46.1 µM],25%
CN1N=C(/C=C/c2ccccc2)CCC1=O,6%,88*,28*,15%,?,41%
O=C(COc1ccccc1)NCCc1csc(-c2ccc(F)cc2)n1,.,.,.,-5%[46.1 µM],.,-29%
CN(C(=O)COC(=O)c1cc(S(=O)(=O)N2CCOCC2)c(Cl)cc1Cl)C1CCS(=O)(=O)C1 (stereo not given),-9%,-2,-6,1%,?,-5%
Cc1ccsc1/C=N\NC(=O)c1n[nH]c2c1CCC2,?,3,11*,6.3µM*,2.8µM*,0%
CCOc1ccc(/C=C2/Sc3ccc(C(=O)N4CCN(C(=O)c5ccco5)CC4)cc3N(C)C2=O)cc1OC,.,-6,0,.,.,.
SMILES,HCV inhibitor,Shiga toxin inh,Cycloheximide cs,Lassa entry inh,Marburg entry inh,FMDV inh
COc1ccc(OCC(=O)Nc2ccc(N3CCN(C(=O)c4ccccc4)CC3)c(Cl)c2)cc1,?,-2,9,?,?,11µM*
Cc1cc(C)n2c(SCC(=O)N(CCC#N)c3ccc4c(c3)OCCO4)nnc2n1,.,.,.,.,.,7%
CCCCOc1ccc(-c2csc(N)n2)cc1[N+](=O)[O-],?,127*,86*,?,?,9%
Cc1occc1-c1nnc(SCC(=O)Nc2ccc3c(c2)OCO3)n1CC1CCCO1 (stereo not given),4%,-18,1,1%,1%,-7%
O=C(CCc1nc2ccccc2[nH]c1=O)OCC(=O)c1ccc(Cl)cc1,19%,16,1,0%,?,.
COc1ccc(/C=C2\CCCC(C(=O)C(F)(F)F)=C2O)cc1OC,.,76,20*,.,.,.
Cc1cccc(-c2nc(N)nc(N)n2)c1,-1%,48,34*,0%,5%[46.1 µM],54%
O=C(Nc1ccc2c(c1)OCO2)c1ccc(CN2CCOCC2)cc1,?,60*,40*,-17%,-16%[46.1 µM],-8%
Cc1cc(=O)[nH]c(N/N=C/c2cccc([N+](=O)[O-])c2)n1,4%,-7,-1,6%,-1%,.
Cc1ccc(S(=O)(=O)N(C)c2ccc(C(=O)N3CCN(Cc4ccc5c(c4)OCO5)CC3)cc2)cc1,4.5µM*,8,-2,?,?,16µM*
O=C(CSc1nc(C(F)(F)F)cc(=O)[nH]1)NCC1CCCO1 (stereo not given),?,.,.,9%,-2%,-14%
CCOC(=O)CNS(=O)(=O)c1cc(-c2n[nH]c(=O)c3ccccc23)ccc1C,-20%,-10,-3,17%,-9%,16%
NC(=S)N/N=C/c1ccc(/C=N/NC(N)=S)cc1,-6%,1,-2,.,.,-16%
Cc1cc(C(=O)COc2ccc(Cl)cc2Br)c(C)n1C,-6%,41,22*,?,?,6%
CCOC(=O)CCCn1c(C)nc(=O)c(-c2ccccc2)c1C,19%,13,1,11%,?,0%
O=C(COc1ccc(Cl)cc1)NC1CCSC1=O (stereo not given),21%,53*,19*,6%,25%,12%
O=C(Cn1nnc(-c2ccc3c(c2)OCO3)n1)NCc1ccccc1,2%,-8,-4,3%,14%,-4%
CSc1cccc(NC(=O)CN(C)S(=O)(=O)c2ccccc2)c1,-11%,18,18*,4%,14%,.
CCN1C(=O)NC(=O)/C(=C/c2cc(C)n(-c3sc(C)c(C)c3C#N)c2C)C1=O,17%,9,-1,?,?,-1%
O=C(OCc1ccc(Br)cc1)c1cccnc1Cl,6%,73,27*,13%,3%[46.1 µM],9%
CCOC(=O)N1CCN(C(=O)c2oc3ccc(S(=O)(=O)N4CCCCC4)cc3c2C)CC1,-21%,-7,-3,2%,?,?
COc1ccc(CN2C(=O)CS/C2=N/N=C/c2ccccc2)cc1,13µM*,-8,-3,.,.,14%
N=C(N)SCc1ccc(Cl)c2ccccc12,2%,.,.,9%[46.1 µM],-28%,0%
COc1ccc(C(=O)CC(=O)c2ccc(F)cc2)cc1,?,.,.,.,.,52%
